Measurements taken from PubChem BioAssay (EPA / NIEHS).
Records with an inconclusive call do not appear. Calls of active or inactive are those of the source. The calls were made as follows, unless noted: active = hit-call score of the fitted dose curve at least 0.9, where 1 is the maximum; inactive = score below 0.9.

Experiments:
[1] = CCTE_Mundy_HCI_Cortical_Synap_Neur_Matur_NeuriteSpotCountPerNeuriteLength: CCTE's Synaptogenesis and Neurite Maturation Assay in rat cortical cells for Neurite Spot Count per Neurite Length, Mundy Lab (AID 2284210)
Procedure, shortened: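 Neurite-associated synapse density (synaptophysin puncta per unit neurite length) is measured by fluorescence high-content imaging in rat cortical cultures treated from DIV 7 and fixed at DIV 12, with DMSO as negative control.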

[2] = CCTE_Mundy_HCI_Cortical_NOG_NeuriteLength: CCTE's Neurite Outgrowth Assay in rat cortical cells for Neurite Length, Mundy Lab (AID 2284213);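 as to AC50: neurites imaged about 48 to 50 h after chemical exposure began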
Procedure, shortened: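 First, rat primary cortical cells were plated and, 2 h later, given test chemical as a 1/10 dilution. Finally, βIII-tubulin immunostaining enabled automated imaging of neurite length.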

[3] = CCTE_Mundy_HCI_Cortical_Synap_Neur_Matur_NeuriteLength: CCTE's Synaptogenesis and Neurite Maturation Assay in rat cortical cells for Neurite Length, Mundy Lab (AID 2284214)
Procedure, shortened: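 Read-out: high-content imaging of MAP2-labelled neurites, with synaptophysin and Hoechst co-stain, in rat cortical cultures fixed at DIV 12. Activity fitted in positive direction relative to DMSO baseline.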

[4] = CCTE_Mundy_HCI_Cortical_Synap_Neur_Matur_NeuriteSpotCountPerNeuron: CCTE's Synaptogenesis and Neurite Maturation Assay in rat cortical cells for Neurite Spot Count per Neuron Count, Mundy Lab (AID 2284215)
Procedure, shortened: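 Read-out: neurite-associated synaptophysin puncta per neuron, imaged by high-content analysis after MAP2, synaptophysin and Hoechst staining. Rat primary cortical cultures, dosed DIV 7 through DIV 12; DMSO served as baseline.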

[5] = CCTE_Mundy_HCI_Cortical_Synap_Neur_Matur_SynapseCount: CCTE's Synaptogenesis and Neurite Maturation Assay in rat cortical cells for Synapse Count, Mundy Lab (AID 2284218)
Procedure, shortened: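 Read-out: synapse number per neuron, automated high-content imaging of fixed cells immunostained for MAP2 and synaptophysin plus Hoechst nuclei. Rat primary cortical cultures, AraC at DIV 5, chemical dosing DIV 7–12. Positive-direction fit relative to DMSO.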

[6] = CCTE_Mundy_HCI_Cortical_Synap_Neur_Matur_CellBodySpotCount: CCTE's Synaptogenesis and Neurite Maturation Assay in rat cortical cells for Cell Body Spot Count, Mundy Lab (AID 2284223)
Procedure, shortened: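 Read-out: cell body-associated synaptophysin puncta per neuron, imaged after MAP2, synaptophysin and Hoechst staining. Rat cortical cells, AraC DIV 5, chemical dosing DIV 7, fixation DIV 12. Activity fitted in positive direction relative to DMSO baseline.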

[7] = CCTE_Mundy_HCI_Cortical_NOG_NeuronCount: CCTE's Neurite Outgrowth Assay in rat cortical cells for Neuron Count, Mundy Lab (AID 2284236; active = hit-call score of the fitted dose curve at least 0.9, where 1 is the maximum;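 also: neurons counted by imaging betaIII-tubulin and Hoechst stained cortical cells; cells exposed to compound for about 48 hours before fixation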)
Procedure, shortened: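 Read-out: neuron number by high-content imaging of betaIII-tubulin (Alexa Fluor-488) and Hoechst-labelled rat primary cortical cells.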

[8] = CCTE_Mundy_HCI_hNP1_Casp3_7: CCTE's Caspase-Glo 3/7 Assay in human neuroprogenitor cells for Apoptosis, Mundy Lab (AID 2284240)
Procedure, shortened: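 Neuroepithelial-lineage stem cells from WA09 embryonic cells were treated with chemicals after 40–44 h of culture. Twenty-four hours later, caspase-3/7 activation was detected luminescently after a 30 min room-temperature reagent step, with DMSO as baseline.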

[9] = IUF_NPC1b_proliferation_BrdU_72hr: Leibniz Research Institute for Environmental Medicine (IUF) 72-hour Neural Progenitor Cell Bromodeoxyuridine (BrdU) Proliferation Assay (NPC1b) (AID 2284207)
Procedure, shortened: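 Neural progenitor spheres of human fetal origin are treated for three days; BrdU added for the last 16 h is quantified by luminescence ELISA, with DMSO as baseline and EGF/FGF omission as positive control.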

[10] = IUF_NPC1a_proliferation_area_72hr: Leibniz Research Institute for Environmental Medicine (IUF) 72-hour Neural Progenitor Cell Proliferation Area Assay (NPC1a) (AID 2284208)
Procedure, shortened: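 hNPC spheres (human fetal cortex, GW 16-19), one per poly-Hema U-bottom well; EGF+FGF medium; dosed day 0, no re-dosing; 72 h, 37C, 5% CO2; phase-contrast sphere area; DMSO = baseline; minus-GF = positive ctrl.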

[11] = IUF_NPC1_viability_72hr: Viability Assessment at 72 hours in the Leibniz Research Institute for Environmental Medicine (IUF) Neural Progenitor Cell Proliferation Assay (NPC1) (AID 2284209)
Procedure, shortened: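 Alamar blue fluorescence (RFU) after 72 h exposure, normalized to DMSO baseline. hNPC spheres from GW 16-19 fetal cortex, single sphere per well in growth-factor medium; no compound renewal.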

[12] = IUF_NPC2c_oligodendrocyte_migration_120hr: Leibniz Research Institute for Environmental Medicine (IUF) 120-hour Neural Progenitor Cell Migration Assay for Oligodendrocyte Migration (NPC2c) (AID 2284297);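 also: O4-positive oligodendrocyte migration distance divided by radial glia migration distance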
Procedure, shortened: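 hNPC spheres (GW 16-19 cortex), PDL/laminin, DMEM/F12 3:1 + 1% N2, 37C. Dosing day 0–5, half feed day 3, DMSO ≤0.1%. Fixed 120 h; O4 ICC + Hoechst, HCI. Readout: mean oligodendrocyte distance from sphere edge / radial glia distance.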

[13] = IUF_NPC2a_radial_glia_migration_120hr: Leibniz Research Institute for Environmental Medicine (IUF) 120-hour Neural Progenitor Cell Migration Assay for Radial Glia Migration (NPC2a) (AID 2284298)
Procedure, shortened: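 Hoechst-stained nuclei imaged at 120 h; algorithm maps sphere core by densest nuclei, sets migration edge at density threshold, gives radial glia migration distance (um) per well vs DMSO. hNPC spheres (0.3 mm), PDL/laminin, DMEM/F12 3:1 + 1% N2.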

[14] = IUF_NPC2a_radial_glia_migration_72hr: Leibniz Research Institute for Environmental Medicine (IUF) 72-hour Neural Progenitor Cell Migration Assay for Radial Glia Migration (NPC2a) (AID 2284299)
Procedure, shortened: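 Readout: mean of four manual brightfield measurements of radial glia migration distance (um) at 72 h. hNPC spheres (0.3 mm) exposed to 7 compound concentrations plus solvent control on PDL/laminin, 37C, 5% CO2; activity fitted relative to DMSO.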

[15] = IUF_NPC2b_neuronal_migration_120hr: Leibniz Research Institute for Environmental Medicine (IUF) 120-hour Neural Progenitor Cell Migration Assay for Neuron Migration (NPC2b) (AID 2284300)
Procedure, shortened: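 hNPC spheres, PDL/laminin, DMEM:F12 3:1 + 1% N2, 37C/5% CO2; 7 concentrations + solvent control (DMSO ≤0.1%), 5 d exposure, half-feed day 3. Fix 120 h, TUBB3 ICC, HCI: mean neuron migration distance ÷ glia distance.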

[16] = IUF_NPC3_neuronal_differentiation_120hr: Leibniz Research Institute for Environmental Medicine (IUF) 120-hour Neuronal Differentiation Assay (NPC3) (AID 2284301)
Procedure, shortened: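 Neuronal differentiation of primary human neural progenitors measured by high-content imaging: percent TUBB3+ of Hoechst+ nuclei within migrated area at 120 h, seven-point serial dilution plus solvent control, gain or loss relative to DMSO.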

[17] = IUF_NPC2-5_cytotoxicity_72hr: Cytotoxicity Assessment at 72 hours in the Leibniz Research Institute for Environmental Medicine (IUF) Neural Progenitor Cell Migration and Differentiation Assay for Cytotoxicity (NPC2-5) (AID 2284306; active = hit-call score of the fitted dose curve at least 0.9, where 1 is the maximum;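 also: LDH release into supernatant measured by resorufin fluorescence marking membrane damage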)
Procedure, shortened: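 Primary human neural progenitor spheres migrate and differentiate on laminin. Compound is present from the start of differentiation, with DMSO kept at or below 0.1%. At 72 h, supernatant LDH is quantified fluorometrically, with values fitted in the positive direction.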

[18] = IUF_NPC2-5_cytotoxicity_120hr: Cytotoxicity Assessment at 120 hours in the Leibniz Research Institute for Environmental Medicine (IUF) Neural Progenitor Cell Migration and Differentiation Assay (NPC2-5) (AID 2284307; active = hit-call score of the fitted dose curve at least 0.9, where 1 is the maximum;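 as to AC50: LDH released into supernatant as membrane damage marker via resorufin fluorescence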)
Procedure, shortened: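 hNPC spheres on PDL/laminin, N2 medium, 37C; 7 concs + solvent control, DMSO ≤0.1%; 5-day exposure, half medium changed day 3. LDH in supernatant at 120 h, resazurin→resorufin fluorescence, gain-of-signal.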

[19] = IUF_NPC2-5_cell_number_120hr: Cell Number Assessment at 120 hours in the Leibniz Research Institute for Environmental Medicine (IUF) Neural Progenitor Cell Migration and Differentiation Assay (NPC2-5) (AID 2284308);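 also: count of Hoechst-stained nuclei in migration zone around plated human neural progenitor spheres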
Procedure, shortened: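 Hoechst-stained nuclei within the migration area were counted by automated high content imaging after 120 h. Single hNPC spheres differentiated on poly-D-lysine/laminin in DMEM/F12 (3:1) with 1% N2, compound present throughout, DMSO ≤0.1%.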

[20] = IUF_NPC2-5_viability_120hr: Viability Assessment at 120 hours in the Leibniz Research Institute for Environmental Medicine (IUF) Neural Progenitor Cell Migration and Differentiation Assay (NPC2-5) (AID 2284312)
Procedure, shortened: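 Human fetal (GW 16-19) neural progenitor spheres of 0.3 mm were plated on poly-D-lysine/laminin in N2 differentiation medium and exposed from day 0 for 120 h, with half-medium refresh at day 3. Viability was read as alamar blue resazurin-to-resorufin fluorescence against DMSO.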

Measured: AC50

C=CCN1CC[C@]23c4c5ccc(O)c4O[C@H]2C(=O)CC[C@@]3(O)[C@H]1C5
inactive: [1] | [2] | [3] | [4] | [5] | [6] | [7] | [8]

CC(=O)[O-].[Tl+]
active: [9] 82.1 µM | [10] 76.8 µM | [1] 35.1 µM | [2] 75.3 µM | [3] 23.8 µM | [4] 24.4 µM | [5] 31.9 µM | [6] 30.1 µM | [7] 50 µM | [12] 59.4 µM | [13] 44.2 µM | [14] 62.7 µM | [15] 33 µM | [16] 50.1 µM | [19] 35.4 µM | [20] 21.6 µM
inactive: [11] | [8] | [17] | [18]

CCOP(=O)(OCC)SCSC(C)(C)C
active: [2] 49.5 µM | [7] 84.1 µM | [13] 0.875 µM
inactive: all other assays above

COP(=O)(OC)SCN1C(=O)c2ccccc2C1=O
active: [9] 24.8 µM
inactive: all other assays above

CC1(C)C(C=C(Cl)c2ccc(Cl)cc2)C1C(=O)OC(C#N)c1ccc(F)c(Oc2ccccc2)c1 (stereo not given)
active: [2] 50 µM | [3] 61.6 µM | [4] 72 µM | [5] 75.2 µM
inactive: all other assays above

O=C1N[C@@H]2C(=C[C@H](O)[C@@H](O)[C@H]2O)c2cc3c(c(O)c21)OCO3
inactive: [12] | [15] | [17]
active: [9] 0.0216 µM | [10] 0.0237 µM | [11] 0.0383 µM | [13] 0.037 µM | [14] 0.045 µM | [16] 0.0111 µM | [18] 0.0131 µM | [19] 0.0267 µM | [20] 0.0242 µM
